The text below walks through data of the supplement of paper PMC9337992.

± gives the standard deviation of the averaged measurements.

The assay has as its system MDAMB231. Briefly: cell proliferation (confluence) relative to DMSO control; higher = less growth inhibition. To be noted: 5 uM; 6 d. On the procedure:
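Epigenetic chemical probe screen: 15 TNBC cell lines, 500 cells per well in 384-well plates, treated with 5 uM of each of 36 SGC probes for 6 d. Confluency was imaged by IncuCyte ZOOM and normalised to DMSO control wells. Four replicate wells per compound.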
Regarding `CCCc1cc(C)[nH]c(=O)c1CNC(=O)c1cc(-c2ccnc(N3CCN(C)CC3)c2)cc2c1cnn2C(C)C`, the cell proliferation was 99.683 ± 0.051%.

In turn, `COc1cc(-c2cn(C)c(=O)c3cnccc23)c(OC)cc1CN(C)C` gave a cell proliferation of 96.6 ± 1.5%.

As to `CCCOc1ccn2c(C(C)=O)cc(-c3ccccc3S(C)(=O)=O)c2c1`, the cell proliferation turned out to be 96.7 ± 2.7%.

Regarding `Cc1cc(=O)n(C)c2cc(N3C(=O)CC[C@H](NS(=O)(=O)CC(C)C)[C@H]3c3ccc(Cl)cc3)ccc12`, the cell proliferation was determined as 95.9 ± 3.5%.

In the case of `CC(C)N(CCCNC(=O)Nc1ccc(C(C)(C)C)cc1)C[C@H]1O[C@@H](n2cc(Br)c3c(N)ncnc32)[C@H](O)[C@@H]1O`, the cell proliferation was 99.63 ± 0.16%.

The compound `CNCCN1CCC(OCc2ccccc2)CC1` had a cell proliferation of 82 ± 5.4%.

Compound `COc1cc(C#N)ccc1S(=O)(=O)Nc1ccc2c(c1)cc(C)c(=O)n2C` yielded a cell proliferation of 95.9 ± 4.5%.

With `CCOC(=O)CCNc1cc(N2CCc3ccccc3CC2)nc(-c2cccnc2)n1`, the cell proliferation is 98.88 ± 0.33%.

Regarding `O=C(/C=C/N1C[C@H]2C[C@@H]1CN2c1ccccn1)c1ccccc1O`, the cell proliferation was found to be 99.17 ± 0.39%.

`CCCc1cc(C)n(C)c(=O)c1CN(C)C(=O)c1cc(-c2ccc(N3CCN(C(C)C)CC3)nc2)cc2c1cnn2C(C)C` returned a cell proliferation of 99.29 ± 0.32%.

In the case of `CC(C)Oc1ccc(-c2c[nH]cc2CN(C)CCN)cc1`, the cell proliferation worked out at 46.8 ± 5.9%.

In turn, `O=C(NCC(=O)N1CCCC1)Nc1ccc2cnccc2c1` gave a cell proliferation of 81.5 ± 7.2%.

As to `CC(C)Oc1ccc(-c2c[nH]cc2CN(C)CCO)cc1`, the cell proliferation was 86.1 ± 7.1%.

In turn, `CN(C)[C@H]1CN(C2CCc3cccc(F)c32)C[C@@H]1c1ccc(N2CCN(S(C)(=O)=O)CC2)cc1` (some centres not stated) had a cell proliferation of 99.19 ± 0.27%.

The compound `Cn1cc(CCn2cnc(-c3cnn(C)c3)c2-c2ccc(C#N)cc2)cn1` had a cell proliferation of 96.4 ± 3.1%.

The compound `CCC(=O)N1CCOc2c(cc(-c3ccc(OC)c(OC)c3)cc2OC[C@H]2CCCN(C)C2)C1` registered a cell proliferation of 79.2 ± 5.1%.

On to `CCN(C(=O)CO)[C@H]1CN(/C(=N\C#N)Nc2cccc(OC(F)F)c2)N=C1c1ccc(Cl)c(Cl)c1`, for which the cell proliferation amounted to 98.31 ± 0.72%.

In turn, `Clc1cc2c(NC3CCCC3)nnc(-c3ccncc3)c2cc1Cl` displayed a cell proliferation of 98.72 ± 0.35%.

For `COc1cc2c(cc1OCCCN1CCCC1)N=C(N)C21CCC1`, the cell proliferation came out at 96 ± 1.6%.

`COc1ccccc1C(=O)Nc1cc2c(cc1N1CCCC1)n(C)c(=O)n2C` showed a cell proliferation of 91.8 ± 5.7%.

In turn, `O=C([C@@H](Cc1cccc(C(F)(F)F)c1)NS(=O)(=O)c1cc(F)c2c(c1)CCNC2)N1CCCC1` returned a cell proliferation of 87 ± 14%.

As to `O=C(c1ccc(C(=O)N2CCC(N3CCCC3)CC2)c(Nc2ccccc2)c1)N1CCC(N2CCCC2)CC1`, the cell proliferation is 99.13 ± 0.17%.

Consider `CCn1cc(-c2cccc(C(F)(F)F)c2)c2sc(C(=N)NC3CCS(=O)(=O)CC3)cc2c1=O`, for which the cell proliferation worked out at 89.7 ± 4%.

`COc1ccccc1S(=O)(=O)Nc1ccc2c(c1)CN(C)C(=O)N2` showed a cell proliferation of 67.9 ± 8.3%.

On to `CCOC(=O)CCNc1cc(N2CCc3ccccc3CC2)nc(-c2ccccn2)n1`, for which the cell proliferation was 31.7 ± 7.8%.

`COc1ccc(CCc2nc3cc(-c4c(C)noc4C)ccc3n2C[C@H](C)N2CCOCC2)cc1Cl` came in with a cell proliferation of 90.9 ± 1.5%.

Regarding `O=C(NC[C@H](O)CN1CCc2ccccc2C1)c1ccnc(NC2CCC2)c1`, the cell proliferation turned out to be 45 ± 5.1%.

In the case of `COc1c(C)cc(NC(=O)c2nn(Cc3ccc(F)cc3)c3c2CN(C(=O)c2ccc[nH]2)C[C@]3(C)C(N)=O)cc1C`, the cell proliferation turned out to be 95.7 ± 2.2%.

In turn, `Cc1nnc2c3ccccc3c(N[C@@H](C)[C@H](c3ccccc3)N(C)C)nn12` [L-moses] came in with a cell proliferation of 88.6 ± 8.2%.

Compound `CCCc1cc(C)[nH]c(=O)c1CNC(=O)c1cc(-c2ccc(N3CCN(C(C)C)CC3)nc2)cc2c1cnn2C(C)C` came in with a cell proliferation of 57.1 ± 6.4%.

On to `CC[C@H](C)n1cc(C)c2c(C(=O)NCc3c(C)cc(C)[nH]c3=O)cc(-c3ccc(N4CCNCC4)nc3)cc21`, for which the cell proliferation came to 98.5 ± 1.6%.

In the case of `COc1cc2c(NC3CCN(C(C)C)CC3)nc(C3CCCCC3)nc2cc1OCCCN1CCCC1`, the cell proliferation turned out to be 99.05 ± 0.52%.
